The whole screen tested about 65,000 compounds, of which about 320 (0.49%) were called active.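 How the source made its calls: active means top-ranked compounds by inhibition in the single 10 µM screen, taking a fixed number of the strongest; inactive means the rest, inconclusive results apart.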 Shown is part of a subset that was picked to be rich in actives.
Tested on: phosphomevalonate kinase (Streptococcus pneumoniae D39)
Assay: phosphomevalonate kinase enzyme inhibition – biochemical, mevalonate pathway, pilot trial included, primary screen (AID 539);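 further: 0% = full reaction with DMSO carrier and 100% = background rate without enzyme reaction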
Settings: purified PMK, PK/LDH-coupled NADH absorbance 340 nm, at 10 µM, stronger effect = higher value
[1] = measured here: pilot screen replicates

SMILES | inhibition | inhibition [1] [%]
CC(C)N(C(=O)Cn1c(SCC(=O)N2CCN(c3ccccc3)CC2)nc2ccccc21)C(C)C | 4% (inactive) | –
CCC1CCCCN1CCCNC(=O)Cn1nc(-c2ccccc2)ccc1=O (configuration not stated) | 26% (active) | –
c1ccc(CCn2nnnc2CN2CCN(C3CCCC3)CC2)cc1 | 0% (inactive) | 0.5
COCCN(CC(=O)Nc1ccccc1C)S(=O)(=O)c1ccc(S(=O)(=O)N2CCCC2)cc1 | 10% (inactive) | 2.5
Cn1c(=O)c2c(nc(N3CCCCCC3)n2CC(O)COc2ccc(Cl)cc2)n(C)c1=O (configuration not stated) | 7% (inactive) | –
CCOC(=O)N1CCN(S(=O)(=O)c2cc3c(cc2C)NC(=O)CO3)CC1 | 14% (inactive) | –
CCOC(=O)C1CCN(C(=O)C2CCN(S(=O)(=O)N3CCCC3)CC2)CC1 | 30% (active) | –
C1=C(CCNc2ncnc3c2cnn3-c2ccccc2)CCCC1 | 8% (inactive) | 0.5
O=C1c2ccccc2C(=O)N1c1ccccc1S(=O)C(F)(F)F (configuration not stated) | 12% (inactive) | –
c1csc(-c2nc(-c3ccncc3)no2)c1 | 0% (inactive) | –
O=C(COc1ccc2c3c(c(=O)oc2c1)CCC3)NC1CCCCC1 | 15% (inactive) | –
COc1ccc(NC(=O)C2CCCN(S(=O)(=O)c3cccc4cccnc34)C2)cc1 (configuration not stated) | 8% (inactive) | –
O=C(Nc1ccc(S(=O)(=O)N2CCCC2)cc1Cl)C1=COCCO1 | 14% (inactive) | –
COc1ccc(C(c2nnnn2C2CCCCC2)N2CCN(c3ccccc3F)CC2)cc1 (configuration not stated) | 3% (inactive) | –
C#CCN1CC(C)/C(=N/O)CC1C (configuration not stated) | 7% (inactive) | –
CCOC(=O)N1CCN(Cc2nc3c(c(=O)n(C)c(=O)n3C)n2Cc2ccccc2)CC1 | 2% (inactive) | 1
Cn1c(SCC(=O)Nc2cccc(O)c2)nnc1-c1ccc(S(=O)(=O)N2CCOCC2)cc1 | 0% (inactive) | –
Cn1c(SCC(=O)N2CCOCC2)nnc1-c1ccc(NC(=O)c2ccccc2F)cc1 | 40% (active) | –
COc1ccc(N(CC(=O)NC2CCCCCCC2)S(=O)(=O)c2c(C)nn(C)c2C)cc1 | 10% (inactive) | –
COc1ccc(OC)c2[nH]c(=O)c(CCNC(=O)C(C)(C)C)cc12 | 7% (inactive) | –
COC(=O)c1ccc(Oc2nc(Nc3ccc(F)cc3)nc(N3CCCC3)n2)cc1 | 4% (inactive) | –
CC1(C)CC(=O)C=C(NC2CC(C)(C)NC(C)(C)C2)C1 | 8% (inactive) | –
COc1cc(OC)cc(C(=O)Nc2ncc3c(n2)CC(C)(C)CC3=O)c1 | 11% (inactive) | –
CCCCCOC(=O)C1=C(C)Nc2nnnn2C1c1ccc(OC)c(OC)c1OC (configuration not stated) | 11% (inactive) | –
CCOC(=O)C1CCN(C(=O)C2CCN(S(=O)(=O)CC)CC2)CC1 | 2% (inactive) | –
Cc1ccc(C)c(NC(=O)C2CCCN2C(=O)OC(C)(C)C)c1 (configuration not stated) | 0% (inactive) | –
Cc1ccc(C)n1C(Cc1ccccc1)C(=O)O (configuration not stated) | 7% (inactive) | –
CCC(CC)C(=O)Nc1cccc(C(=O)N2CCCC2)c1 | 4% (inactive) | –
